The record followed here is PubChem BioAssay (Tox21).

Values without a mark were called inactive. Inconclusive results are not listed. Activity calls are given as the source filed them. Unless noted, calls come from the whole dose curve; as a rule, active = well fitted curve in the direction sought with a large enough effect in the repeat runs; inconclusive = weak or mixed curves; inactive = no such curve, though single readings can be large; an effect the other way counts as inactive or inconclusive.

For assay [1], the target named is Thyrotropin receptor (Homo sapiens) (UniProt P16473). In words: qHTS assay to identify small molecule antagonists of the thyroid stimulating hormone receptor (TSHR) signaling pathway (AID 1259385; calls by dose curve; note: nearly all actives have a fitted effect of over 20% in size; note: potency is the fitted concentration of half-maximal effect). The essentials:
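Antagonist mode: compound-treated TSHR-expressing HEK293 cells were stimulated with 1.5 ng/mL TSH (final) in presence of Ro20-1724 for 30 min at RT. HTRF cAMP detection after 1 h; each compound tested at 15 concentrations, triplicate.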

Assay [2] can be described thus: qHTS assay to identify small molecule agonists of the estrogen receptor alpha (ER-alpha) signaling pathway in the presence of an antagonist - cell viability counter screen (AID 1259386).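 Note: series mostly up to about 92 µM; cells exposed to compounds for 22 h at 37 °C before the viability read; nearly all actives have a fitted effect of over 30% in size.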 The method, boiled down:
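The test measures whether compounds kill ER-alpha reporter cells (VM7Luc4E2) under antagonist co-treatment (ICI-182,780, 10.0nM). Fluorescence from CellTiter-Fluor is read after a 22hr exposure.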

Assay [3] concerns the target Progesterone receptor (Homo sapiens) (UniProt P06401). In words: qHTS assay to identify small molecule agonists of the progesterone receptor (PR) signaling pathway (AID 1346784; calls by dose curve; note: nearly all actives have a fitted effect of over 30% in size). The essentials: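 Agonist mode, quantitative HTS format in a HEK 293T line expressing a UAS-controlled beta-lactamase reporter; 16 hr compound exposure at 37C in 2% charcoal-stripped FBS, then LiveBLAzer B/G FRET fluorescence.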

For assay [4] the target is unchanged. Nature of the assay: qHTS assay to identify small molecule antagonists of the progesterone receptor (PR) signaling pathway (AID 1346795; active = well fitted inhibition curve with a large enough effect in the signal ratio in the repeat runs, not every such curve was filed as active; the % refers to the signal ratio). The method, boiled down:
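HEK293T PR-UAS-bla reporter cells in charcoal-stripped serum (2%) received compound after a 6 hr settling period, followed by R5020 agonist at 1 nM final; 16 hr incubation preceded the FRET substrate step and fluorescence measurement.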

Assay [5] is described as follows: qHTS assay to identify small molecule antagonists of the progesterone receptor (PR) signaling pathway - cell viability counter screen (AID 1346798). Note: series mostly up to about 92 µM; nearly all actives have a fitted effect of over 50% in size. The essentials: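 Same-well multiplex: after 16 hr at 37C with compound and R5020 stimulation, HEK293T cells carrying a UAS-bla reporter received LiveBLAzer substrate (2 hr RT), then CellTiter-Glo (30 min RT) for luminescent viability.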

A short description of assay [6]: qHTS assay to identify small molecule agonists of the progesterone receptor (PR) signaling pathway - cell viability counter screen (AID 1346799; calls by dose curve; note: nearly all actives have a fitted effect of over 45% in size). The method, boiled down:
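Counter screen for cytotoxicity: compound-treated PR-UAS-bla HEK293T cells (16 hr, 37C, 5% CO2) were assayed with CellTiter-Glo, luminescence measured after 30 min at room temperature.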

Assay [7] can be described thus: qHTS assay to identify small molecule antagonists of the TGF-beta/Smad signaling pathway - cell viability counter screen (AID 1346824). Note: nearly all actives have a fitted effect of over 50% in size. The method, boiled down:
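Cytotoxicity counter-screen run in the same wells as the beta-lactamase Smad reporter read: CellTiter-Glo luminescence after 30 min at room temperature. HEK 293T SBE-bla cells had 5 hr compound exposure at 37 C with TGF-beta1 (0.25 ng/mL stock).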

The nature of assay [8]: qHTS assay to identify small molecule agonists of the TGF-beta/Smad signaling pathway - cell viability counter screen (AID 1346829). Note: top concentration of the series differs between compounds; nearly all actives have a fitted effect of over 45% in size. The essentials:
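Luminescence from CellTiter-Glo, read after a 30 min room-temperature incubation, gives cell viability of SBE-bla HEK 293T cells treated 5 hr with compounds at 37 C.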

Assay [9] is described as follows: qHTS assay to identify small molecule agonists of the TGF-beta/Smad signaling pathway (AID 1346859; active = well fitted activation curve with a large enough effect in the signal ratio in the repeat runs, not every such curve was filed as active; the % refers to the signal ratio; note: series mostly up to about 77 µM). The method, boiled down: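 Smad-responsive beta-lactamase reporter cells (HEK 293T) received compounds from DMSO stocks after overnight attachment, were incubated 5 hr, then treated 2 hr with FRET substrate before dual-emission fluorescence measurement (405 nm excitation).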

Assay [10] deals with Thyrotropin-releasing hormone receptor (Homo sapiens) (UniProt P34981). Nature of the assay: qHTS assay to identify small molecule antagonists of the thyrotropin-releasing hormone receptor (TRHR) signaling pathway (AID 1346877; active = well fitted inhibition curve with a large enough effect in the repeat runs, not every such curve was filed as active; note: series mostly up to about 51 µM). The method, boiled down:
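Overnight-plated (18 h, 37 °C) HEK293 cells expressing TRHR were dye-loaded 2 h, treated with compound, then stimulated with TRH at 1 nM final. Fluorescence intensity was captured every second for 3 min.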
% is set by controls: 0 for no effect and ±100 for the full control effect.

Thyrotropin receptor (Homo sapiens), sequence (P16473 whole entry, looked up): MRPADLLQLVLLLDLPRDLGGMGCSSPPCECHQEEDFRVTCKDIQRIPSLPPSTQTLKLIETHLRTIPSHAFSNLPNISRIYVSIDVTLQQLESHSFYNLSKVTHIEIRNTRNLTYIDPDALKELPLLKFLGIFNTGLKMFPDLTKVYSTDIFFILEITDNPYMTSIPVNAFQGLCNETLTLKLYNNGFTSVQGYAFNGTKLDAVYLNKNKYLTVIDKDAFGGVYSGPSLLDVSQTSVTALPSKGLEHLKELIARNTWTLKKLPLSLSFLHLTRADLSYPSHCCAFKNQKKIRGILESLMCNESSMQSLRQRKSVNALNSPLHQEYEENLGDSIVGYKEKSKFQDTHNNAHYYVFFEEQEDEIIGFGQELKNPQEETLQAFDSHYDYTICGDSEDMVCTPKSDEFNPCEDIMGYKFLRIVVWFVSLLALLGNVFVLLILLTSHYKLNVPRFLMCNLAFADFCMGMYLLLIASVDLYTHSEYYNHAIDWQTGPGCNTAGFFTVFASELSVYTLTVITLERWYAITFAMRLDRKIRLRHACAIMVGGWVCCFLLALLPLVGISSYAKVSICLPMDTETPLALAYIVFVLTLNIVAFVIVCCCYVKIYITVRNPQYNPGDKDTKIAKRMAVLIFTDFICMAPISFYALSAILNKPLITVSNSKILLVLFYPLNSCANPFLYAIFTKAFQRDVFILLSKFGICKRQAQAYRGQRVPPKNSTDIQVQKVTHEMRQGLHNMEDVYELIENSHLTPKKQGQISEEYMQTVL
Thyrotropin-releasing hormone receptor (Homo sapiens), sequence (P34981 whole entry, looked up): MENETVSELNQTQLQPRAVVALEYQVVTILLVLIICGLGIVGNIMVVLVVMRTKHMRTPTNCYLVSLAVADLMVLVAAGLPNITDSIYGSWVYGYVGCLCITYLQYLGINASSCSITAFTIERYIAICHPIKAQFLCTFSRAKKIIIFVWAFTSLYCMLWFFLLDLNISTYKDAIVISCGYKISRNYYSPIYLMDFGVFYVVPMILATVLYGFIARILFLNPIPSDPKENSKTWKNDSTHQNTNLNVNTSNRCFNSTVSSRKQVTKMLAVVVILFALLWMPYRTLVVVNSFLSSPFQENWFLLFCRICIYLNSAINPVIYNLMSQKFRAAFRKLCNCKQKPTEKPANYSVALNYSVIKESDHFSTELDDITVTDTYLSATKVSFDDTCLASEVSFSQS
Progesterone receptor (Homo sapiens), sequence (P06401 whole entry, looked up): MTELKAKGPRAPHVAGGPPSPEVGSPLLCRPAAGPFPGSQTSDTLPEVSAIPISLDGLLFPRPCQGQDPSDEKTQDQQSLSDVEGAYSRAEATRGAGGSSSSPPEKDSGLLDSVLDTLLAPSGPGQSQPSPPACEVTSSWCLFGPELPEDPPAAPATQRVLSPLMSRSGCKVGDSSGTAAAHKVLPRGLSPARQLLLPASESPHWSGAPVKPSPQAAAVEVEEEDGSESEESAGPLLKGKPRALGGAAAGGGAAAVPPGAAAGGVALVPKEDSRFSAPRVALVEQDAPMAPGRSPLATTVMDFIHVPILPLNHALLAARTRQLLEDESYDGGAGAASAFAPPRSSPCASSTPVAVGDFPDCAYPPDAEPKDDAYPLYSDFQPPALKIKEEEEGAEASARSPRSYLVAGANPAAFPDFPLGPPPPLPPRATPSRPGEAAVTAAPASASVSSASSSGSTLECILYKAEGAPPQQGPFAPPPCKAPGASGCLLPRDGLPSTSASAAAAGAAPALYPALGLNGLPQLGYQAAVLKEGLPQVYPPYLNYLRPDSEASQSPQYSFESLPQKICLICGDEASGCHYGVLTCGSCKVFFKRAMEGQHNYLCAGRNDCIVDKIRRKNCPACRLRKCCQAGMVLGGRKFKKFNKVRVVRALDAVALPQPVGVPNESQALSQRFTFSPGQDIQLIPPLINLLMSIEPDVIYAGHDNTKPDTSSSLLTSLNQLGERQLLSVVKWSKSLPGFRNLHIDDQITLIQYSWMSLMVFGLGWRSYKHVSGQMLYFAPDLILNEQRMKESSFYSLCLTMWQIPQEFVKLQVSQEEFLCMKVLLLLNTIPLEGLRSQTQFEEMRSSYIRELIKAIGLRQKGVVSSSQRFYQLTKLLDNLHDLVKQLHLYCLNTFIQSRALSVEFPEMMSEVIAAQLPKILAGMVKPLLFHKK

On to `CC/C=C\CCOC(=O)C(C)C`, for which the Potency result in assay [1], in assay [2], in assay [3], in assay [4], in assay [5] and in assay [6] was “inactive” in each case. The result in [7], in assay [8], in assay [9] and in assay [10] was inactive.

With `Cc1onc(-c2ccccc2)c1C(=O)Cl`, the Potency entry in [1], in assay [2], in [3], in assay [4], in [5] and in [6] was “inactive” in each case. Moreover, the result in assay [7] and in assay [8] was inactive.

With `CCN(CC)CCNC(=O)COc1ccc(Cl)cc1`, the Potency result in assay [1], in [2], in [3], in assay [4], in assay [5] and in assay [6] was “inactive” throughout. The compound was classed as inactive in [7], in assay [8] and in [9].

Regarding `CCNCCO`, the Potency entry in assay [1], in [2], in assay [3], in assay [4], in assay [5] and in assay [6] was “inactive” each time. The call in [7], in [8] and in assay [9] was inactive.

Regarding `CCCCC1CCC(=O)O1` (stereo not given), the Potency entry in assay [1], in assay [2], in assay [3], in assay [4], in [5] and in assay [6] was “inactive” in each case. Besides, the outcome in [7], in [8], in assay [9] and in assay [10] was inactive.

Regarding `CCCc1c2oc(C(=O)O)cc(=O)c2cc2c(=O)cc(C(=O)O)n(CC)c12`, the Potency result in [1], in assay [2], in [3], in [4], in [5] and in assay [6] was “inactive” each time. The call in assay [7], in [8] and in assay [9] was inactive.

Consider `CCN(CC)CCOc1ccc(Cc2ccccc2)cc1`, for which the Potency in assay [1] is 29.8 µM (active). For the same compound, the Potency entry in [2], in assay [3], in assay [4], in [5] and in assay [6] was “inactive” each time. Also, the compound was classed as inactive in assay [7], in [8] and in [9].

Consider `C[C@@H]1CN(c2c(F)c(N)c3c(=O)c(C(=O)O)cn(C4CC4)c3c2F)C[C@H](C)N1`, for which the activity change, negative = inhibition in [1] is -0.774% [at 19 µM]; in [4] it was 8.12% [at 18.9 µM]. The activity change, negative = cytotoxicity was 1.7% [at 19 µM] in assay [2], 4.97% [at 19 µM] in [6] and -11.5% [at 15.8 µM] in assay [8]. For the same compound, the results for the activation in assay [3] and in assay [9] were 3.14% [at 19 µM] and 1.17% [at 15.8 µM], respectively. For the same compound, the Potency result in [5] is “inactive”. The viability change, negative = cytotoxic in assay [7] is 4.43% [at 15.8 µM]. Moreover, in [10], the activity, negative = inhibition is 0.314% [at 10.5 µM].

In the case of `NS(=O)(=O)c1cc(-c2nn[nH]n2)c(NCc2cccs2)cc1Cl`, the Potency result in [1], in assay [2], in [3], in assay [4], in assay [5] and in assay [6] was “inactive” each time. Besides, the call in assay [7], in assay [8] and in [9] was inactive.

Turning to `CCCCNc1cc(C(=O)O)cc(S(N)(=O)=O)c1Oc1ccccc1`, the Potency result in [1], in [2], in assay [3], in assay [4], in [5] and in assay [6] was “inactive” in each case. Also, the outcome in assay [7], in assay [8], in assay [9] and in [10] was inactive.

For the compound `CC/C=C\CCOC(=O)CCCCC`, the Potency entry in assay [1], in assay [2], in assay [3], in [4], in assay [5] and in [6] was “inactive” each time. Moreover, the call in assay [7], in [8], in assay [9] and in assay [10] was inactive.

In the case of `O=C(Cl)c1cccc([N+](=O)[O-])c1`, the Potency entry in assay [1], in [2], in assay [3], in assay [4], in [5] and in assay [6] was “inactive” in each case. Further, the call in assay [7], in assay [8] and in assay [9] was inactive.

On to `CCOC(=O)C1CC(=O)C(=C(O)C2CC2)C(=O)C1` (stereo not given), for which the Potency entry in assay [1], in [2], in assay [3], in assay [4], in assay [5] and in assay [6] was “inactive” throughout. The compound was called inactive in assay [7], in assay [8], in assay [9] and in [10].

Regarding `CC(=O)OC1C2(C)CCC(C2)C1(C)C` (stereo not given), the Potency result in assay [1], in [2], in assay [3], in [4], in assay [5] and in assay [6] was “inactive” in each case. Also, the result in [7], in assay [8], in [9] and in [10] was inactive.

For `N#CSCC(=O)O`, the Potency result in assay [1], in assay [2], in assay [3], in assay [4], in [5] and in assay [6] was “inactive” each time. Further, the call in [7], in assay [8] and in [9] was inactive.

Turning to `C[C@@H](N)C(=O)O`, the Potency result in [1], in assay [2], in assay [3], in [4], in [5] and in assay [6] was “inactive” in each case. The outcome in assay [7], in assay [8] and in assay [9] was inactive.

As for `O=C(O)[C@@H]1CSCN1`, the Potency entry in [1], in [2], in assay [3], in assay [4], in assay [5] and in [6] was “inactive” throughout. In addition, the result in assay [7], in [8] and in [9] was inactive.

For `CN(CC1(C)CCCO1)S(=O)(=O)c1ccc(Cl)c(S(N)(=O)=O)c1` (stereo not given), the Potency entry in assay [1], in assay [2], in assay [3], in assay [4], in [5] and in assay [6] was “inactive” throughout. Further, the outcome in [7], in assay [8], in [9] and in assay [10] was inactive.

In the case of `Oc1ccccc1F`, the Potency result in assay [1], in [2], in [3], in [4], in [5] and in assay [6] was “inactive” each time. Also, the compound was called inactive in [7], in assay [8], in assay [9] and in assay [10].

`COc1ccccc1N1CCN(CCCNc2cc(=O)n(C)c(=O)n2C)CC1`: the Potency result in [1], in [2], in [3], in assay [4], in [5] and in assay [6] was “inactive” throughout. Also, the result in assay [7], in assay [8], in assay [9] and in assay [10] was inactive.

As to `CCN[C@H]1CN(CCCOC)S(=O)(=O)c2sc(S(N)(=O)=O)cc21`, the Potency entry in assay [1], in assay [2], in assay [3], in [4], in assay [5] and in [6] was “inactive” each time. Besides, the call in [7], in [8] and in assay [9] was inactive.

For the compound `CCCNC(C)(C)COC(=O)c1ccccc1`, the Potency entry in [1], in assay [2], in [3], in assay [4], in [5] and in assay [6] was “inactive” in each case. Also, the call in assay [7], in [8], in assay [9] and in [10] was inactive.

Consider `CCCCNCCCC`, for which the Potency result in assay [1], in assay [2], in assay [3], in [4], in assay [5] and in [6] was “inactive” throughout. Further, the call in assay [7], in assay [8] and in assay [9] was inactive.

With `Cc1ccsc1C(=CCCN1CCC[C@@H](C(=O)O)C1)c1sccc1C`, the Potency entry in assay [1], in assay [2], in [3], in assay [4], in assay [5] and in [6] was “inactive” throughout. Moreover, the result in assay [7], in assay [8] and in [9] was inactive.

For `OC[C@H]1O[C@@H](O[C@H]2[C@H](O)[C@@H](O)[C@H](O)O[C@@H]2CO)[C@H](O)[C@@H](O)[C@H]1O`, the Potency result in assay [1], in assay [2], in assay [3], in [4], in [5] and in assay [6] was “inactive” in each case. The result in assay [7], in [8] and in assay [9] was inactive.
